Test results taken from PubChem BioAssay.
Calls of active or inactive are those of the source.

Experiments:
[1] = compounds binding Alexa647 anti-His antibody – biochemical, small-molecule microarray, 635 nm fluorescence, artefact control for SMM control protein annotation, primary screen (AID 1128); conditions: higher = more signal;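 note: score merges feature fluorescence with signal-to-noise for each printed compound spot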
[2] = tested on: Human papillomavirus type 1a E7 protein (residues 1-88); test: HPV1a E7 small-molecule binders, primary screen, biochemical, small-molecule microarray, residues 1-88, 635 nm (AID 1129); conditions: small-molecule microarray binding, fluorescence 635 nm; higher = more signal
[3] = target: Focal adhesion kinase 1 (Homo sapiens) (UniProt Q05397); test: PTK2 protein binding on printed compound slides – biochemical, small-molecule microarray, 635/667 nm fluorescence, BSA, DTT, primary screen (AID 1130); conditions: 635 nm fluorescence, higher = more signal;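 note: composite of spot emission at 667 nm and signal to noise over triplicate slides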
[4] = tested on: Fibrinogen (Alexa647-labelled); test: Alexa647-fibrinogen binding to printed small molecules – biochemical, small-molecule microarray, 635/667 nm fluorescence, artefact control for SMM control-protein annotation, profiling panel (AID 1131); conditions: fibrinogen-A647 binding fluorescence, higher = more signal;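 note: z-score merges 667 nm fluorescence with per-spot signal-to-noise over triplicate slides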
[5] = target: Follistatin (Homo sapiens) (UniProt P19883); test: FST protein binding to printed compounds – biochemical, small-molecule microarray, 635/667 nm fluorescence, primary screen (AID 1132); conditions: 635 nm fluorescence, higher = more signal
[6] = target: Fibroblast growth factor 2 (Homo sapiens) (UniProt P09038); test: basic fibroblast growth factor binding to printed compounds – biochemical, small-molecule microarray, 635/667 nm fluorescence, primary screen (AID 1133); conditions: FGF2, fluorescence 635/667, higher = more signal
[7] = JC-1 mitochondrial potential readout, lung cancer cells – cell-based, A549, JC-1 fluorescence, basal, 24 h, 100 nL, profiling panel (AID 1138); conditions: higher = more signal;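 note: A549 lung adenocarcinoma cells under basal conditions with no added stimulus; test concentration not given here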
Lefty1 = Lefty1 protein binding to printed compounds – biochemical, small-molecule microarray, 635/667 nm fluorescence, primary screen (AID 1139); conditions: fluorescence 635/667, higher = more signal
[8] = tested on: wheat germ agglutinin (Triticum aestivum), Alexa647-labelled; test: Alexa647-WGA lectin binding to printed small molecules – biochemical, small-molecule microarray, 635/667 nm fluorescence, artefact control for SMM control-protein annotation, profiling panel (AID 1140); conditions: WGA-A647 binding, 635 nm fluorescence, higher = more signal;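 note: score merges 667 nm feature emission with signal to noise over triplicate slides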
[9] = target: Luciferin 4-monooxygenase (Photinus pyralis) (UniProt P08659); test: inhibition of purified Photinus pyralis luciferase – biochemical, luminescence, purified enzyme, 2006 set, primary screen (AID 1141); conditions: purified firefly luciferase, SteadyGlo luminescence, 30 min; higher = more signal, called active from +8 up or from −8 down;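 note: cell-free assay with purified firefly luciferase at 100 ng per well in PBS; test concentration not given here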
Chain of Luciferin 4-monooxygenase (Photinus pyralis) (P08659 whole entry, looked up): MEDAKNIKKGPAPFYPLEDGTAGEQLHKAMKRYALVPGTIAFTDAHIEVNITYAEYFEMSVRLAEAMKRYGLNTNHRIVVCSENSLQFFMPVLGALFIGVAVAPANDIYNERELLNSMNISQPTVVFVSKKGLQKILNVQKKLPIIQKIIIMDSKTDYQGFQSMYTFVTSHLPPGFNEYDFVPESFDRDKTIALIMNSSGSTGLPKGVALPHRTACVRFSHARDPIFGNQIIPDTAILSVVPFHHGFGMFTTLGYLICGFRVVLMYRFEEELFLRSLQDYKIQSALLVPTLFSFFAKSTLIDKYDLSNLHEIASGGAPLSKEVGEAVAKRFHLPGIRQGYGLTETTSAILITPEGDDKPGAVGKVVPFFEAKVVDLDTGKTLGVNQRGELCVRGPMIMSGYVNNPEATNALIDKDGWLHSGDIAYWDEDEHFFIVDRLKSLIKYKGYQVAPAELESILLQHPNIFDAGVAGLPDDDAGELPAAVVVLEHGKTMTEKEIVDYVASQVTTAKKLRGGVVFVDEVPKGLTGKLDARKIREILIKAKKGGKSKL

Chain of Follistatin (Homo sapiens) (P19883 whole entry, looked up): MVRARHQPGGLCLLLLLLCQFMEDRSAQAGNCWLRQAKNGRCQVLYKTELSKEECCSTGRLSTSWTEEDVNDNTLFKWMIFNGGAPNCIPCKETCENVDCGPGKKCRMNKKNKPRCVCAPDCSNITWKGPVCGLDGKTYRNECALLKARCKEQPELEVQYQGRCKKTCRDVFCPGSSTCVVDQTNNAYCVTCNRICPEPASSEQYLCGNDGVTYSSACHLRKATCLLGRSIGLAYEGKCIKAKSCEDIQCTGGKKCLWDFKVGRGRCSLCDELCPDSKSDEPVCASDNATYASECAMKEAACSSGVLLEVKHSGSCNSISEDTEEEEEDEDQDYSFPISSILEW
Chain of Fibroblast growth factor 2 (Homo sapiens) (P09038 whole entry, looked up): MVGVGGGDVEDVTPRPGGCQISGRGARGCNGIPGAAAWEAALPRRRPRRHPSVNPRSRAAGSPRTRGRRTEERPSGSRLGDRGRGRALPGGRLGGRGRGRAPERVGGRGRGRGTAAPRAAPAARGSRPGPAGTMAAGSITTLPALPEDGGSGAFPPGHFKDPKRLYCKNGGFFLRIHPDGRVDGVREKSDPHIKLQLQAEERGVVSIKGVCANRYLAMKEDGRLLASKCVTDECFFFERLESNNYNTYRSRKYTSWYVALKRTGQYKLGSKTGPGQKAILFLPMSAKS
Chain of Focal adhesion kinase 1 (Homo sapiens) (Q05397 whole entry, looked up): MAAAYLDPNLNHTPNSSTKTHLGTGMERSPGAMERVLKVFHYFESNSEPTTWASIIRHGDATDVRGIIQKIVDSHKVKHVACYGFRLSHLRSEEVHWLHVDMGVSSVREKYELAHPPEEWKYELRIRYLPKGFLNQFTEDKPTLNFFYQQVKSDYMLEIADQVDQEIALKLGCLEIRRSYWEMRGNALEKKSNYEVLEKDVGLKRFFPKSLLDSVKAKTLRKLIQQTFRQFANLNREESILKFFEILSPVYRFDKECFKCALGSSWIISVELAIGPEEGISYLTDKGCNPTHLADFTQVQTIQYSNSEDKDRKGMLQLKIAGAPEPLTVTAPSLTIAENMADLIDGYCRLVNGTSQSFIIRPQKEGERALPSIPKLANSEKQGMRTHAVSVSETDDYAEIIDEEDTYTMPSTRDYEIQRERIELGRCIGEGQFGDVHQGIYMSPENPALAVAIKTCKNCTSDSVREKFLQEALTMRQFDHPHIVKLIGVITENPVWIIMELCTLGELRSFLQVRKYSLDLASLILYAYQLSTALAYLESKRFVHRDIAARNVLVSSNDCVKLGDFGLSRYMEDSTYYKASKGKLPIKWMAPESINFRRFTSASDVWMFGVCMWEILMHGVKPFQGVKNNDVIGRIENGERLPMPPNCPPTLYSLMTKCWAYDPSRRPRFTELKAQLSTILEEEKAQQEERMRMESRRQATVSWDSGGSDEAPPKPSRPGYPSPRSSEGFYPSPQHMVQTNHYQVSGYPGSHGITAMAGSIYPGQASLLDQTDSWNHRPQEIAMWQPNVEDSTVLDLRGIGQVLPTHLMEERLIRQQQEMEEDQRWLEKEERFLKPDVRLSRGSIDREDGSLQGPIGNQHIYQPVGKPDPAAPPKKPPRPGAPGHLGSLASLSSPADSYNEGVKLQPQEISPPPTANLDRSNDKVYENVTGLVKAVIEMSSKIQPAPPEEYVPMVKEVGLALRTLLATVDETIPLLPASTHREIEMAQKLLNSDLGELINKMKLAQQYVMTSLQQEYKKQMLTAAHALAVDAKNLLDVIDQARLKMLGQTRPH

C=C(COC)/C(=C/C[C@H](OC(=O)c1ccncc1)c1ccccc1OCCO)c1cc(C(=O)OC)ccc1OC
composite z-score [1]: 0.717 | composite z-score [2]: 1.06 | composite z-score [3]: 0.319 | composite z-score [4]: 0.148 | composite z-score [5]: 1.17 | composite z-score [6]: 0.66 | z-score [7]: 0.416 | composite z-score (Lefty1): 1.32 | composite z-score [8]: 0.925 | z-score [9]: -0.756 (inactive)

C=C(C(=O)CC[C@H](OC(=O)c1ccccc1-c1ccccc1C(=O)O)c1cccc(OCCO)c1)C(C)C
composite z-score [1]: 0.0001 | composite z-score [2]: -0.399 | composite z-score [3]: 0.0444 | composite z-score [4]: 0.0591 | composite z-score [5]: 0.319 | composite z-score [6]: 0.85 | z-score [7]: -0.697 | composite z-score (Lefty1): 0.485 | composite z-score [8]: 0.36 | z-score [9]: -0.373 (inactive)

COC(=O)[C@@]1(Cc2ccc(OC)cc2)[C@H]2c3cc(C(=O)N4CCCC4)n(CCc4c[nH]c5ccc(OC)cc45)c3C[C@H]2CN1C(=O)c1ccccc1
composite z-score [1]: 1.99 | composite z-score [2]: 1.18 | composite z-score [3]: 0.894 | composite z-score [4]: 0.755 | composite z-score [5]: 1.22 | composite z-score [6]: -0.904 | z-score [7]: 0.675 | composite z-score (Lefty1): -0.162 | composite z-score [8]: 1.29 | z-score [9]: 1.3 (inactive)

CC(=O)NCCCC[C@@H]1NC(=O)[C@@H]2C[C@H](C(=O)NCCCCCN)[C@H](c3ccc(O)cc3)N2C1=O
composite z-score [1]: 0.367 | composite z-score [2]: 1.19 | composite z-score [3]: 0.445 | composite z-score [4]: 0.671 | composite z-score [5]: 1.33 | composite z-score [6]: 1.24 | z-score [7]: -0.664 | composite z-score (Lefty1): 1.58 | composite z-score [8]: 0.283 | z-score [9]: -0.399 (inactive)

CCOC(=O)C[C@H]1[C@H](OC(=O)c2ccc(C(=O)c3ccccc3)cc2)[C@@H](NC(=O)C2CCCCC2)c2cc(OCCCO)ccc2N1C(=O)c1ccc2ccccc2n1
composite z-score [1]: 0.497 | composite z-score [2]: 0.835 | composite z-score [3]: 0.0096 | composite z-score [4]: 0.102 | composite z-score [5]: 0.796 | composite z-score [6]: 0.979 | z-score [7]: 0.956 | composite z-score (Lefty1): 1.41 | composite z-score [8]: 0.0469 | z-score [9]: 0.425 (inactive)

O=C(NCc1ccc(F)cc1)[C@H]1C[C@H]2C(=O)NCC(=O)N2[C@H]1c1ccc(O)cc1
composite z-score [1]: 1.63 | composite z-score [2]: -0.121 | composite z-score [3]: 0.0061 | composite z-score [4]: 0.611 | composite z-score [5]: 1.45 | composite z-score [6]: 1.89 | z-score [7]: 0.576 | composite z-score (Lefty1): 1.35 | composite z-score [8]: 0.187 | z-score [9]: -0.0852 (inactive)

CCOC(=O)C[C@H]1[C@H](OC(=O)c2cc3ccccc3oc2=O)[C@@H](NC(=O)c2ccccc2)c2cc(OCCCO)ccc2N1C(=O)c1ccccc1
composite z-score [1]: 0.29 | composite z-score [2]: 0.828 | composite z-score [3]: 0.138 | composite z-score [4]: 0.37 | composite z-score [5]: 0.744 | composite z-score [6]: 1.18 | z-score [7]: -0.816 | composite z-score (Lefty1): 0.443 | composite z-score [8]: 0.0432 | z-score [9]: 0.713 (inactive)

CS(=O)(=O)CCOC(=O)C1=CC(CCCO)=CC(c2ccc(CN3CCCC3)cc2)N(Cc2sc3ccccc3c2Cl)C=C1C(=O)OCCS(C)(=O)=O (stereo not given)
composite z-score [1]: 2.17 | composite z-score [2]: 1.18 | composite z-score [3]: 0.45 | composite z-score [4]: 1 | composite z-score [5]: 0.526 | composite z-score [6]: 1.21 | z-score [7]: 2.31 | composite z-score (Lefty1): 0.722 | composite z-score [8]: 1.31 | z-score [9]: -1.57 (inactive)

Oc1ccc2cc[n+](Cc3cc4c(cc3Br)OCO4)cc2c1
composite z-score [1]: -0.706 | composite z-score [2]: -1.93 | composite z-score [3]: -0.947 | composite z-score [4]: -1.38 | composite z-score [5]: -0.145 | composite z-score [6]: -0.387 | z-score [7]: 0.938 | composite z-score (Lefty1): -1.15 | composite z-score [8]: 0.136 | z-score [9]: -1.13 (inactive)

O=C(C1N=C(c2ccc(OCCCO)cc2)N(c2ccccc2)O1)N1CCCCC1 (stereo not given)
composite z-score [1]: 1.94 | composite z-score [2]: 1.25 | composite z-score [3]: 0.634 | composite z-score [4]: 1 | composite z-score [5]: 1.05 | composite z-score [6]: 0.423 | z-score [7]: 0.924 | composite z-score (Lefty1): 0.168 | composite z-score [8]: 1.31 | z-score [9]: -10.6 (active)

[N-]=[N+]=Nc1ccccc1C[C@]1(C(=O)NCCN2CCOCC2)COC(c2ccc(OCCCO)cc2)=N1
composite z-score [1]: 1.34 | composite z-score [2]: 1.26 | composite z-score [3]: 0.696 | composite z-score [4]: 0.649 | composite z-score [5]: 1.02 | composite z-score [6]: 1.04 | z-score [7]: 2.08 | composite z-score (Lefty1): -0.494 | composite z-score [8]: 0.607 | z-score [9]: -2.91 (inactive)

CC(C)[Si]1(C(C)C)OCc2cc(C3CC3)nc(-c3ccc(Oc4ccccc4)cc3)c21
composite z-score [1]: -0.33 | composite z-score [2]: -1.1 | composite z-score [3]: -0.0826 | composite z-score [4]: -0.753 | composite z-score [5]: -0.538 | composite z-score [6]: -0.206 | z-score [7]: 0.546 | composite z-score (Lefty1): -0.365 | composite z-score [8]: -0.596 | z-score [9]: -0.311 (inactive)

COCC(=C=CC[C@H](O)c1ccc(CO)o1)CCO
composite z-score [1]: 1.28 | composite z-score [2]: 0.58 | composite z-score [3]: 0.646 | composite z-score [4]: 0.501 | composite z-score [5]: 1.3 | composite z-score [6]: 1.14 | z-score [7]: 0.0889 | composite z-score (Lefty1): 0.915 | composite z-score [8]: 0.277 | z-score [9]: -0.561 (inactive)

C=CC[C@@H](OC(=O)Nc1ccc(OC)cc1)c1ccc(O)c(F)c1
composite z-score [1]: 0.0579 | composite z-score [2]: -0.0596 | composite z-score [3]: 0.676 | composite z-score [4]: -0.699 | composite z-score [5]: 0.0619 | composite z-score [6]: -0.448 | z-score [7]: -1.71 | composite z-score (Lefty1): -0.201 | composite z-score [8]: -0.733 | z-score [9]: -4.17 (inactive)

COC(=O)C1(CC(C)C)C=C2C(=C(c3ccccc3)C(=O)C2C)CN1 (stereo not given)
composite z-score [1]: 1.75 | composite z-score [2]: 0.166 | composite z-score [3]: 0.879 | composite z-score [4]: 0.579 | composite z-score [5]: 0.111 | composite z-score [6]: 0.953 | z-score [7]: 0.674 | composite z-score (Lefty1): 0.0364 | composite z-score [8]: 0.663 | z-score [9]: 0.53 (inactive)

[N-]=[N+]=Nc1ccccc1[C@H]1OC(c2ccc(OCCCO)cc2)=N[C@@]1(Cc1ccccc1)C(=O)NCCN1CCOCC1
composite z-score [1]: 1.65 | composite z-score [2]: 1.23 | composite z-score [3]: 0.309 | composite z-score [4]: 0.996 | composite z-score [5]: 1.21 | composite z-score [6]: 0.989 | z-score [7]: 2.49 | composite z-score (Lefty1): 0.624 | composite z-score [8]: 1.2 | z-score [9]: -4.32 (inactive)

O=C1[C@H]2C=C(I)[C@H](C[C@@H]2OCCOCCO)[C@@]12CO2
composite z-score [1]: -0.0655 | composite z-score [2]: 0.747 | composite z-score [3]: 0.0017 | composite z-score [4]: 0.0216 | composite z-score [5]: 0.697 | composite z-score [6]: 0.952 | z-score [7]: -0.43 | composite z-score (Lefty1): 0.858 | composite z-score [8]: -0.12 | z-score [9]: 0.818 (inactive)

CC(C)(C)OC(=O)COc1cccc(C(=O)CCN2CCOCC2)c1
composite z-score [1]: -0.413 | composite z-score [2]: 0.355 | composite z-score [3]: -0.272 | composite z-score [4]: 0.226 | composite z-score [5]: -0.35 | composite z-score [6]: -0.284 | z-score [7]: 0.583 | composite z-score (Lefty1): -0.57 | composite z-score [8]: -0.0945 | z-score [9]: -2.13 (inactive)

CC1=C2[C@@H](CCc3ccccc3)OB(O)C[C@@H]2[C@@H]2C(=O)N(Cc3ccccc3)C(=O)[C@@H]2C1
composite z-score [1]: 0.0349 | composite z-score [2]: 0.55 | composite z-score [3]: -0.0683 | composite z-score [4]: 0.987 | composite z-score [5]: 0.946 | composite z-score [6]: 0.33 | z-score [7]: 0.758 | composite z-score (Lefty1): 0.388 | composite z-score [8]: 0.505 | z-score [9]: -0.653 (inactive)

COc1ccc(C#Cc2ccc3c(c2)[C@]2(C(=O)N3)[C@H](c3ccc(O)cc3)N3[C@H](c4ccccc4)[C@H](c4ccccc4)OC(=O)[C@H]3[C@@H]2C(=O)Nc2nc3ccccc3s2)cc1
composite z-score [1]: 0.269 | composite z-score [2]: 1.25 | composite z-score [3]: 0.359 | composite z-score [4]: 0.983 | composite z-score [5]: 1.29 | composite z-score [6]: 0.964 | z-score [7]: -2.1 | composite z-score (Lefty1): 0.882 | composite z-score [8]: 0.768 | z-score [9]: -1.28 (inactive)

CCCCC(O)C1C=CC2C(=O)N(C)C(=O)C2N1N(c1ccccc1)c1ccccc1 (stereo not given)
composite z-score [1]: 1.92 | composite z-score [2]: 1.15 | composite z-score [3]: 0.912 | composite z-score [4]: 0.824 | composite z-score [5]: 0.613 | composite z-score [6]: -0.604 | z-score [7]: 0.804 | composite z-score (Lefty1): 0.194 | composite z-score [8]: 1.21 | z-score [9]: -0.004 (inactive)

COCCOC(=O)N1C(=O)[C@@]2(c3cc(C#CCCO)ccc31)[C@H](c1ccc(OCCO)cc1)N1[C@H](c3ccccc3)[C@H](c3ccccc3)OC(=O)[C@H]1[C@@H]2C(=O)Nc1nc2ccccc2s1
composite z-score [1]: 0.872 | composite z-score [2]: 1.15 | composite z-score [3]: 0.479 | composite z-score [4]: 0.817 | composite z-score [5]: 1.32 | composite z-score [6]: 0.759 | z-score [7]: -2.37 | composite z-score (Lefty1): 1.41 | composite z-score [8]: 1.13 | z-score [9]: -2.18 (inactive)
